Source: PubChem BioAssay
a7 integrin act – integrin-mediated muscular dystrophy alleviation activation; alpha7betagal myoblasts, beta-gal FDG fluorescence, 48 h; Potency, µM (doses to about 38.3 µM), most hits filed as activators; 350,000 tested, 0.064% active; AID 624291; active = well fitted activation curve with a large enough effect; inconclusive = small, poorly fitted or top-dose-only effect; inactive = no such curve, though single readings can be large or run the other way; note: nearly all actives have a fitted effect of over 60% in size
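alpha7betagal+/- myoblasts (passage 13, 250/well) treated 48 h at 37C with compounds at 1:260 dilution of DMSO stock. Lysed, then beta-galactosidase activity read as FDG fluorescence (ex 480/em 540) after 30 min, with pre-read for autofluorescence.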
DRD3 antagonist – antagonists of human D3 dopamine receptor | P35462 | D3R cells, DiscoveRx beta-arrestin luminescence, antagonist mode; active compounds read low | max response, negative = inhibition, % | 360,000 tested, 2.5% active | AID 652054; in the data active = max response below about -50%; inconclusive = no clear call, values can overlap the other calls
Target sequence (P35462 whole entry, looked up): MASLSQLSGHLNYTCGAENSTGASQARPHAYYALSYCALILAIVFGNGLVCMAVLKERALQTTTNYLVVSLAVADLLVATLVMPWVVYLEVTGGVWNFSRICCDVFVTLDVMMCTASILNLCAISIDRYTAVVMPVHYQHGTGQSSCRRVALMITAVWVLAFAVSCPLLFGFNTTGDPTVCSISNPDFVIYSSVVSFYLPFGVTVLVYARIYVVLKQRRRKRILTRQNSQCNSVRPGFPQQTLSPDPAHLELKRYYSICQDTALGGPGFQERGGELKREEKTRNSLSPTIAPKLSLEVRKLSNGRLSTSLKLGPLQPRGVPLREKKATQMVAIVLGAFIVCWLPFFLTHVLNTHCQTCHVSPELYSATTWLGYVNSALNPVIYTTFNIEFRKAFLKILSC
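Cells plated overnight at 1500 cells/well, then exposed to library compounds with dopamine controls for 90 minutes at 37 degrees C. DiscoveRx reagent added for 30–60 minutes at room temperature; luminescence read, quantitative HTS format.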
DRD3 agonist – activates the human D3 dopamine receptor | P35462 | D3R DiscoveRx beta-arrestin cells, luminescence, 90 min | max activation, % | 410,000 tested, 0.58% active | AID 652048; in the data active = max activation above about 30%
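Agonist-mode cell screen: cells plated at 1500/well and incubated overnight at 37 °C, then exposed to library compounds for 90 min at 37 °C. Detection reagent was added for 30–60 min at room temperature, and luminescence was read.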
A number is an active result; n = inactive; u = inconclusive; x = no result shown; ! = a repeat was not active; [ ] = another dose, or the depositor's remark. The list is not random: actives were taken first. Their share in the collection is about 2.9%.

SMILES	a7 integrin act	DRD3 antagonist	DRD3 agonist
COc1cccc(C2NC(c3cccc(OC)c3O)C(C)C(=O)C2C)c1O (stereo unspecified)	n[7.66 µM]	n	30.5
Cc1cccnc1NC(=S)NCc1ccco1	n	n	n
CCN(CC)CCCNc1oc(-c2ccccc2[N+](=O)[O-])nc1C#N	n	-56	n
O=C(/C=C/c1ccccc1)N/C(=C/c1ccccc1)C(=O)N1CCOCC1	n	n	n
COc1ccc2c(c1)CC(C(=O)Nc1cc(Cl)ccc1C)CO2 (stereo unspecified)	x	x	67.5
C=CCc1ccccc1OCC(O)CNC1CCCC1 (stereo unspecified)	n	n	n
COc1ccc(Oc2c(OC)cc(NCc3ccc(CN)cc3)c3ncccc23)cc1	n	n	n
COc1ccc2c(c1)[nH]c1c(N3CCN(Cc4ccc5c(c4)OCO5)CC3)ncnc12	n	n	n
COc1ccc(C(NC(=O)C2CCN(CCOc3ccc(Cl)cc3Cl)CC2)c2ccccc2C)cn1 (stereo unspecified)	x	-77	n
CC(=O)N1CCN(CC(O)COc2ccc(OCc3ccccc3)cc2)CC1 (stereo unspecified)	n	n	n
COc1ccc(C(CNC(=O)c2cccc(NS(=O)(=O)c3ccccc3)c2)N(C)C)cc1 (stereo unspecified)	n	u	n
COc1ccccc1N=Cc1nc(-c2ccccc2)oc1OC(C)=O	n	-55.6	n
O=C(Nc1c(F)cccc1F)c1cnc(N2CCN(c3ccccn3)CC2)c2ccccc12	n	n	n
O=C(CN1CCCC1)N1CCCc2ccccc21	n	u	n
Cn1c(=O)cc(SCC(=O)NCc2ccc(F)cc2)c2ccccc21	n	n	n
C=CCNC(=O)CN(Cc1ccccc1)S(=O)(=O)c1ccc(C)cc1	n	n	n
O=C(Nc1ccc(C(=O)N2CCOCC2)cc1)c1ccccc1	n	n	n
CCOC(=O)NNc1ccc2nonc2c1[N+](=O)[O-]	n	n	n
CSc1ccc(CN2CCC(C)(Oc3ccccc3F)C2)cc1 (stereo unspecified)	x	-57	n
C[C@@H](NC(=O)c1nc[nH]c1C(=O)NCC(=O)OC(C)(C)C)c1ccccc1	n	n	n
CCN1CCN(c2ccc(NC(=O)c3cccc(F)c3)cc2Cl)CC1	n	n	n
O=C1Nc2cc(Cl)ccc2Oc2cc(Oc3ccccc3)ccc21	x	x	n
CC(C)NC(=O)COc1coc(CN2CCN(c3ccccc3)CC2)cc1=O	n	-61.7	n
Cc1cc(N(C)C)ccc1N=Nc1ccc2ncccc2c1	n	n	n
CC1(C)CC(NS(=O)(=O)c2ccc(F)cc2)CC(C)(C)N1	n	-58	n
SMILES	a7 integrin act	DRD3 antagonist	DRD3 agonist
CS(=O)(=O)c1cccc(C(=O)Nc2ccccc2Cc2ccccc2)c1	n	n	n
CC(C)c1ccc(Nc2c(-c3ccccc3O)nc3cnccn23)cc1	x	x	38
Cc1cc(-c2nn(-c3ccccc3F)cc2CN2CCCC(CO)C2)c(C)s1 (stereo unspecified)	n	-52.9	n
Cc1cc2c3c([nH]c2cc1S(=O)(=O)NCCCOC(C)C)CC(C)(C)CC3=O	n	n	n
Fc1ccc(CN2CCCCCCC2)cc1F	n	-65.0	n
COc1ccccc1N1CCN(Cc2cc3c(cc2O)OCO3)CC1	n	-80.6	n
CCCSc1cc(NCCOC(=O)CCC)c([N+](=O)[O-])c2nonc12	n	n	n
COc1ccc(-c2csc3[nH]c(=S)n(-c4ccccc4)c(=O)c23)cc1OC	n	n	n
CN1CCC(C2(O)c3ccccc3CCc3ccccc32)CC1	n	n	n
O=C1NN(c2ccc(F)cc2)C(=O)/C1=C/c1cccs1	n	-63	n
Cc1ccc(S(=O)(=O)NC(CC(=O)O)c2ccco2)cc1 (stereo unspecified)	n[7.66 µM]	n	n
O=[N+]([O-])c1cc(Cc2ccccc2)cc(C=Nc2ccc(N3CCOCC3)cc2)c1O	n	-67	n
COc1ccccc1Cc1c(-c2ccc(OC)c(OC)c2)nc2ccc(Br)cn12	x	n	n
OCCC1CN(Cc2ccc3cc(Cl)ccc3n2)CCN1Cc1ccsc1 (stereo unspecified)	n	u	n
COc1ccc(/C=C/C(=O)c2c(O)cc(C)oc2=O)c(OC)c1	n	n	n
CCOC(=O)c1c(NC(=O)Cn2nnc3ccccc32)sc2c1CCC(C)C2 (stereo unspecified)	n	n	33.0
COc1ccc(/C=C/CN2CCC(C(=O)NC(c3ccc(F)cc3)c3ccc4ccccc4n3)CC2)cc1 (stereo unspecified)	x	-76	n
CCOc1cc(NC(=S)Nc2ccccc2)c(OCC)cc1NC(=O)c1ccccc1	n	n	n
O=C(NCc1ccccc1CN1CCCC1)c1ccc(S(=O)(=O)Nc2ccccc2F)cc1	n	n	n
CC(C)c1nnc(NC(=O)CCC(=O)N2CCN(c3ccc(F)cc3)CC2)s1	n	n	n
OCCC1CN(Cc2cccc(C(F)(F)F)c2)CCN1Cc1ccccc1 (stereo unspecified)	n	-72	n
Cc1cccc(N(C)C(=S)Oc2ccc3ccccc3c2)c1	x	-64.7	n
CCOC(=O)c1c(-c2cccs2)csc1NC(C)=O	n	n	n
CC[C@@H](C(=O)[C@@H](C)[C@@H](O)[C@H](C)CCc1ccc(C)c(O)c1C(=O)O)[C@H]1O[C@](CC)([C@H]2CC[C@](O)(CC)[C@H](C)O2)C[C@@H]1C	x	n	208
COc1cccc(-c2cc3onc(-c4ccccc4)c3c(=O)n2C)c1	n	n	n
SMILES	a7 integrin act	DRD3 antagonist	DRD3 agonist
COC(=O)c1ccc(NC(=O)CC2C(=O)N(c3cccc(C)c3)C(=O)N2C2CCCC2)cc1 (stereo unspecified)	x	x	n
COCCNC(=O)Cn1nc(-c2ccc(C)cc2)ccc1=O	n	n	n
CCC(O)(CCN1CCCCC1)c1ccccc1 (stereo unspecified)	n	n	n
COc1ccc(Cl)cc1NC(=O)CCCn1c(C)c2cnn(-c3ccccc3)c(=O)c2c1C	x	x	42
Fc1ccc(N2CCN(Cc3ccccn3)CC2)cc1	n	n	n
COc1ccc(-c2nnc(Nc3ccc(OC)c(C(=O)N4CCCCC4)c3)c3ccccc23)cc1	n	n	n
CC1N=C2c3ccccc3N=C(SCc3cc(=O)n4cc(Cl)ccc4n3)N2C1=O (stereo unspecified)	n	n	n
CC(=O)N1N=C(c2ccccc2)CC1c1cccc([N+](=O)[O-])c1 (stereo unspecified)	n	u	n
Cc1cccc(-n2ncc3c(NCCc4ccc(S(N)(=O)=O)cc4)ncnc32)c1	n	n	n
O=C(NCCCNC(=O)c1cccs1)c1cccs1	n	-64.0	n
O=C(NC1CCCCC1)c1ccc(Cn2c(SCc3ccccc3F)nc3cccnc32)cc1	x	x	n
O/N=C/c1cc(Br)ccc1OCc1ccc(F)cc1	n	n	n
